Several values for one entry are separate records, joined by “and”; a condition that tells them apart may be missing. Equal values may be shown once. The whole screen tested about 5,700 compounds, of which about 85 (1%) were called active. This is one part of a sample in which actives are shown more often than they occur. No stated cut-off is given here; in the data, active means p53-positive nuclei above about 36% (passing the limit was not always enough); inactive means the rest.
Tests used:
[1] = nuclear p53 accumulation, HPV+ cells – imaging, p53-positive nuclei imaging, 24 h, 48 h (AID 1508601); conditions: 24/48 h
[2] = molecular target: Cellular tumor antigen p53 (Homo sapiens) (UniProt P04637); test: as above; conditions: 24/48 h, stronger effect = higher value
Sequence of Cellular tumor antigen p53 (Homo sapiens) (P04637 whole entry, looked up): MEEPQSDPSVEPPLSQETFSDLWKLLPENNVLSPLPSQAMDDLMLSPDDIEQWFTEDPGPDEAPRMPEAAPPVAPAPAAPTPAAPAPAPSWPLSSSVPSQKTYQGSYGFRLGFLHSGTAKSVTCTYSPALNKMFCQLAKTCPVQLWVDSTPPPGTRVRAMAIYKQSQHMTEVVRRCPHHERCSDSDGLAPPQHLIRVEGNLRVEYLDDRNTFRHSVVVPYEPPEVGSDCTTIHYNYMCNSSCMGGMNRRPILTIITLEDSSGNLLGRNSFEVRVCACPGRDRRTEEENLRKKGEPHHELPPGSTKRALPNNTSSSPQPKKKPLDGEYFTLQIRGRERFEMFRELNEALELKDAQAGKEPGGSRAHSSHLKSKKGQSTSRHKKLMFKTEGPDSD

**Q.** For COc1ccc(CN2CCN(c3nccc(-c4c(C)nn(C)c4C)n3)CC2=O)cc1, which nuclei count, normalised ([1]; measured here: cell number at 24 h, concentration not given here) is on record?
**A.** 101%

**Q.** And the nuclei count, normalised ([1]; measured here: cell number at 48 h, concentration not given here)?
**A.** 105%

**Q.** And the p53-positive nuclei, normalised ([2]; concentration not given here)?
**A.** -0.125% (inactive)

**Q.** What about the p53-positive nuclei, normalised ([2]; measured here: p53 positive nuclei at 24 h, concentration not given here) of the same compound?
**A.** -0.147%

**Q.** For CN(C)CCC(CSc1ccccc1)Nc1ccc(S(=O)(=O)NC(=O)c2ccc(N3CCN(Cc4ccccc4-c4ccc(Cl)cc4)CC3)cc2)cc1[N+](=O)[O-] (stereo not given), which nuclei count, normalised ([1]; measured here: cell number at 24 h, Library stock concentration: 500 nM) is on record?
**A.** 120%

**Q.** And the nuclei count, normalised ([1]; measured here: cell number at 24 h, Library stock concentration: 1.5 uM)?
**A.** 122%

**Q.** And the nuclei count, normalised ([1]; measured here: cell number at 24 h, Library stock concentration: 4.6 uM)?
**A.** 117%

**Q.** What about the nuclei count, normalised ([1]; measured here: cell number at 24 h, Library stock concentration: 13.7 uM) of the same compound?
**A.** 121%

**Q.** And the nuclei count, normalised ([1]; measured here: cell number at 24 h, Library stock concentration: 41 uM)?
**A.** 117%

**Q.** What about the nuclei count, normalised ([1]; measured here: cell number at 24 h, Library stock concentration: 80 uM) of the same compound?
**A.** 111% and 86.3%

**Q.** What about the nuclei count, normalised ([1]; measured here: cell number at 24 h, Library stock concentration: 123 uM) of the same compound?
**A.** 117%

**Q.** And the nuclei count, normalised ([1]; measured here: cell number at 24 h, Library stock concentration: 370 uM)?
**A.** 117%

**Q.** What about the nuclei count, normalised ([1]; measured here: cell number at 24 h, Library stock concentration: 400 uM) of the same compound?
**A.** 109% and 85.3%

**Q.** What about the nuclei count, normalised ([1]; measured here: cell number at 24 h, Library stock concentration: 1.111 mM) of the same compound?
**A.** 113%

**Q.** And the nuclei count, normalised ([1]; measured here: cell number at 24 h, Library stock concentration: 2 mM)?
**A.** 113% and 92.5%

**Q.** What about the nuclei count, normalised ([1]; measured here: cell number at 24 h, Library stock concentration: 3.33 mM) of the same compound?
**A.** 105%

**Q.** What about the nuclei count, normalised ([1]; measured here: cell number at 24 h, Library stock concentration: 3.333 mM) of the same compound?
**A.** 127%

**Q.** What about the nuclei count, normalised ([1]; measured here: cell number at 24 h, Library stock concentration: 10 mM) of the same compound?
**A.** 111% and 80.6% and 116%

**Q.** And the nuclei count, normalised ([1]; measured here: cell number at 48 h, Library stock concentration: 500 nM)?
**A.** 112%

**Q.** And the nuclei count, normalised ([1]; measured here: cell number at 48 h, Library stock concentration: 1.5 uM)?
**A.** 111%

**Q.** What about the nuclei count, normalised ([1]; measured here: cell number at 48 h, Library stock concentration: 4.6 uM) of the same compound?
**A.** 112%

**Q.** What about the nuclei count, normalised ([1]; measured here: cell number at 48 h, Library stock concentration: 13.7 uM) of the same compound?
**A.** 117%

**Q.** And the nuclei count, normalised ([1]; measured here: cell number at 48 h, Library stock concentration: 41 uM)?
**A.** 114%

**Q.** And the nuclei count, normalised ([1]; measured here: cell number at 48 h, Library stock concentration: 80 uM)?
**A.** 99.7% and 87.7%

**Q.** What about the nuclei count, normalised ([1]; measured here: cell number at 48 h, Library stock concentration: 123 uM) of the same compound?
**A.** 112%

**Q.** And the nuclei count, normalised ([1]; measured here: cell number at 48 h, Library stock concentration: 370 uM)?
**A.** 113%

**Q.** And the nuclei count, normalised ([1]; measured here: cell number at 48 h, Library stock concentration: 400 uM)?
**A.** 97.6% and 86%

**Q.** And the nuclei count, normalised ([1]; measured here: cell number at 48 h, Library stock concentration: 1.111 mM)?
**A.** 112%

**Q.** And the nuclei count, normalised ([1]; measured here: cell number at 48 h, Library stock concentration: 2 mM)?
**A.** 98% and 96.4%

**Q.** What about the nuclei count, normalised ([1]; measured here: cell number at 48 h, Library stock concentration: 3.33 mM) of the same compound?
**A.** 102%

**Q.** What about the nuclei count, normalised ([1]; measured here: cell number at 48 h, Library stock concentration: 3.333 mM) of the same compound?
**A.** 126%

**Q.** And the nuclei count, normalised ([1]; measured here: cell number at 48 h, Library stock concentration: 10 mM)?
**A.** 106% and 92.8% and 127%

**Q.** And the p53-positive nuclei, normalised ([2]; Library stock concentration: 500 nM)?
**A.** -0.0213% (inactive)

**Q.** What about the p53-positive nuclei, normalised ([2]; Library stock concentration: 1.5 uM) of the same compound?
**A.** 0.0237% (inactive)

**Q.** And the p53-positive nuclei, normalised ([2]; Library stock concentration: 4.6 uM)?
**A.** 0.0183% (inactive)

**Q.** What about the p53-positive nuclei, normalised ([2]; Library stock concentration: 13.7 uM) of the same compound?
**A.** -0.104% (inactive)

**Q.** And the p53-positive nuclei, normalised ([2]; Library stock concentration: 41 uM)?
**A.** -0.0533% (inactive)

**Q.** And the p53-positive nuclei, normalised ([2]; Library stock concentration: 80 uM)?
**A.** 0.0591% (inactive) and -0.273% (inactive)

**Q.** And the p53-positive nuclei, normalised ([2]; Library stock concentration: 123 uM)?
**A.** -0.176% (inactive)

**Q.** What about the p53-positive nuclei, normalised ([2]; Library stock concentration: 370 uM) of the same compound?
**A.** -0.136% (inactive)

**Q.** And the p53-positive nuclei, normalised ([2]; Library stock concentration: 400 uM)?
**A.** 0.0679% (inactive) and 0.126% (inactive)

**Q.** What about the p53-positive nuclei, normalised ([2]; Library stock concentration: 1.111 mM) of the same compound?
**A.** -0.092% (inactive)

**Q.** And the p53-positive nuclei, normalised ([2]; Library stock concentration: 2 mM)?
**A.** -0.0104% (inactive) and 0.232% (inactive)

**Q.** And the p53-positive nuclei, normalised ([2]; Library stock concentration: 3.33 mM)?
**A.** -0.445% (inactive)

**Q.** And the p53-positive nuclei, normalised ([2]; Library stock concentration: 3.333 mM)?
**A.** -0.149% (inactive)

**Q.** What about the p53-positive nuclei, normalised ([2]; Library stock concentration: 10 mM) of the same compound?
**A.** -0.104% (inactive) and 0.208% (inactive) and -0.0111% (inactive)

**Q.** What about the p53-positive nuclei, normalised ([2]; measured here: p53 positive nuclei at 24 h, Library stock concentration: 500 nM) of the same compound?
**A.** 0.154%

**Q.** What about the p53-positive nuclei, normalised ([2]; measured here: p53 positive nuclei at 24 h, Library stock concentration: 1.5 uM) of the same compound?
**A.** -0.0609%

**Q.** And the p53-positive nuclei, normalised ([2]; measured here: p53 positive nuclei at 24 h, Library stock concentration: 4.6 uM)?
**A.** -0.00335%

**Q.** And the p53-positive nuclei, normalised ([2]; measured here: p53 positive nuclei at 24 h, Library stock concentration: 13.7 uM)?
**A.** -0.0575%

**Q.** And the p53-positive nuclei, normalised ([2]; measured here: p53 positive nuclei at 24 h, Library stock concentration: 41 uM)?
**A.** 0.00542%

**Q.** And the p53-positive nuclei, normalised ([2]; measured here: p53 positive nuclei at 24 h, Library stock concentration: 80 uM)?
**A.** -0.0528% and -0.0593%

**Q.** What about the p53-positive nuclei, normalised ([2]; measured here: p53 positive nuclei at 24 h, Library stock concentration: 123 uM) of the same compound?
**A.** -0.105%

**Q.** And the p53-positive nuclei, normalised ([2]; measured here: p53 positive nuclei at 24 h, Library stock concentration: 370 uM)?
**A.** -0.113%

**Q.** And the p53-positive nuclei, normalised ([2]; measured here: p53 positive nuclei at 24 h, Library stock concentration: 400 uM)?
**A.** -0.0967% and 0.0394%

**Q.** What about the p53-positive nuclei, normalised ([2]; measured here: p53 positive nuclei at 24 h, Library stock concentration: 1.111 mM) of the same compound?
**A.** -0.104%

**Q.** And the p53-positive nuclei, normalised ([2]; measured here: p53 positive nuclei at 24 h, Library stock concentration: 2 mM)?
**A.** -0.0967% and 0.437%

**Q.** What about the p53-positive nuclei, normalised ([2]; measured here: p53 positive nuclei at 24 h, Library stock concentration: 3.33 mM) of the same compound?
**A.** 0.0238%

**Q.** And the p53-positive nuclei, normalised ([2]; measured here: p53 positive nuclei at 24 h, Library stock concentration: 3.333 mM)?
**A.** -0.165%

**Q.** What about the p53-positive nuclei, normalised ([2]; measured here: p53 positive nuclei at 24 h, Library stock concentration: 10 mM) of the same compound?
**A.** -0.00444% and -0.0479% and 0.0019%

Reference: PubChem BioAssay AID1508601 (ICCB-Longwood Screening Facility, Harvard Medical School, 2020)
